We go through 33 compounds from PubChem BioAssay AID1224852 (National Center for Advancing Translational Sciences (NCATS), 2016).

Records with an inconclusive call do not appear. Active and inactive are the calls of the source. Calls come from the whole dose curve; as a rule, active = well fitted curve in the direction sought with a large enough effect (not every such curve was filed as active); inconclusive = small, poorly fitted or top-dose-only effect, or effect the other way, or another doubt; inactive = no such curve, though single readings can be large or run the other way.

A short description of this assay: Cell viability assay for measurement of the protective activity of small molecules against cell death caused by Zika virus infection in human neural progenitor cells (hNPCs).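 Note: 0% = ZIKV-infected cells without compound and 100% = uninfected cells.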 Conditions: hNPC ZIKV-induced death protection, ATP luminescence, 72 h; series mostly up to 46.1 µM; protection, negative = more death: at the top concentration. In short, it runs like this: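 Human neural progenitor cells pretreated 1 h with compounds, then infected with Zika virus at 2 FFU/cell for 72 h at 37 C. Viability read as ATP-content luminescence; values are percent inhibition of the virus-induced viability loss.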
For the compound `CC(=O)OC(C)OC(=O)C(C)c1ccc(-c2ccccc2)c(F)c1` (stereo not drawn), the “protection, negative = more death” value is 0.83% (inactive).

Regarding `CC(C)Oc1ccc2c(=O)c(-c3ccccc3)coc2c1`, the “protection, negative = more death” value is -49.1% (inactive).

For `O=C(O)c1cc([N+](=O)[O-])ccc1NCCCc1ccccc1`, the “protection, negative = more death” value was -2.84% (inactive).

On to `CCCSc1ccc2nc(NC(=O)OC)[nH]c2c1`, for which the “protection, negative = more death” value is -53.9% (inactive).

Take `COc1ccc(-c2cc(=S)ss2)cc1`: the “protection, negative = more death” value was -17.4% (inactive).

Turning to `CCCCCCCCCCCC(=O)[O][Sn]([CH2]CCC)([CH2]CCC)[O]C(=O)CCCCCCCCCCC`, the “protection, negative = more death” value is 9.07% (inactive).

With `Cc1cccc(C#Cc2ccccc2)n1`, the “protection, negative = more death” value was 6.09% (inactive).

In the case of `O=c1c(-c2ccc(O)cc2)coc2cc(O)ccc12`, the “protection, negative = more death” value was -48.8% (inactive).

Regarding `O=C(Oc1ccccc1)c1cccc(C(=O)Oc2ccccc2)c1`, the “protection, negative = more death” value was -16.5% [at 96.3 µM] (inactive).

Consider `CCCCCNC(=O)N1CCC(CN(Cc2ccc(Cl)cc2)Cc2ccc([N+](=O)[O-])s2)C1` (stereo not drawn), for which the “protection, negative = more death” value is -69.1% (inactive).

Regarding `CNC(=O)c1ccccc1Sc1ccc2c(/C=C/c3ccccn3)n[nH]c2c1`, the “protection, negative = more death” value was -66.1% (inactive).

Regarding `CC(=O)Oc1cccc2c1C(=O)c1c(OC(C)=O)cc(C(=O)O)cc1C2=O`, the “protection, negative = more death” value is -25.4% (inactive).

In the case of `Nc1nc2ccc([N+](=O)[O-])cc2s1`, the “protection, negative = more death” value was -22.2% [at 88.3 µM] (inactive).

For the compound `O=C(CS)Nc1ccccc1`, the “protection, negative = more death” value was -49.6% (inactive).

Regarding `O=c1cc(-c2ccccc2)oc2cc(O)cc(O)c12`, the “protection, negative = more death” value is -30.1% (inactive).

`CC(=Cc1ccccc1)C=C1SC(=S)N(CC(=O)O)C1=O`: the “protection, negative = more death” value is -16.5% (inactive).

Turning to `CC(=O)Oc1ccccc1C(=O)Nc1ncc([N+](=O)[O-])s1`, the “protection, negative = more death” value was -68.9% [at 88.3 µM] (inactive).

Turning to `CCCCCCCC/C=C/C(=O)O`, the “protection, negative = more death” value was -1.9% (inactive).

Turning to `O=C(c1ccccc1)c1ccc2n1CCC2C(=O)O` (stereo not drawn), the “protection, negative = more death” value was -6.75% (inactive).

Regarding `Cc1c(NC(=O)c2ccc(C(C)(C)C)cc2)cccc1-c1cn(C)c(=O)c(Nc2ccc(C(=O)N3CCOCC3)cc2)n1`, the “protection, negative = more death” value is -49.7% (inactive).

On to `CC(C(=O)O)c1ccc(C(=O)c2ccccc2)s1` (stereo not drawn), for which the “protection, negative = more death” value was -7.59% (inactive).

In the case of `CN(C)c1ccc(C(=C2C=CC(=[N+](C)C)C=C2)c2ccccc2)cc1`, the “protection, negative = more death” value was -80.4% (inactive).

`Nc1cc(C(F)(F)F)ccc1S`: the “protection, negative = more death” value is -79.8% (inactive).

On to `CC(C)c1ccc2oc3nc(N)c(C(=O)O)cc3c(=O)c2c1`, for which the “protection, negative = more death” value was -79% (inactive).

As to `Clc1ccccc1-c1nc(-c2ccncc2)no1`, the “protection, negative = more death” value is -34% (inactive).

As for `Oc1cc(O)cc(/C=C/c2ccc(O)c(O)c2)c1`, the “protection, negative = more death” value is -63.8% (inactive).

Consider `NC(N)=NN=C(/C=C/c1ccc([N+](=O)[O-])o1)/C=C/c1ccc([N+](=O)[O-])o1`, for which the “protection, negative = more death” value is -84% (inactive).

With `CN(C)c1ccc(N=NS(=O)(=O)O)cc1`, the “protection, negative = more death” value was -43.6% [at 88.3 µM] (inactive).

In the case of `CCCCC1C(=O)N(c2ccccc2)N(c2ccc(O)cc2)C1=O` (stereo not drawn), the “protection, negative = more death” value is -76.6% (inactive).

Consider `COCCn1c2c([n+](Cc3cnccn3)c1C)C(=O)c1ccccc1C2=O`, for which the “protection, negative = more death” value was -79.9% (inactive).

As to `CCN(CC)c1ccc(C(=C2C=CC(=[N+](CC)CC)C=C2)c2cc(S(=O)(=O)O)ccc2S(=O)(=O)[O-])cc1`, the “protection, negative = more death” value was -44.4% (inactive).

In the case of `CCC(C)SSc1ncc[nH]1` (stereo not drawn), the “protection, negative = more death” value was -78% (inactive).

Regarding `O=C1C[C@@H](c2ccc(O)cc2)Oc2cc(O)cc(O)c21`, the “protection, negative = more death” value was -22.1% (inactive).
